Data: PubChem BioAssay (EPA / NIEHS)
Activity calls are given as the source filed them. The calls were made as follows: active = hit-call score of the fitted dose curve at least 0.9, where 1 is the maximum; inactive = score below 0.9.

Assay: CCTE_Shafer_MEA_dev_mutual_information_norm: CCTE's Neural Network Formation Assay for Mutual Information Normalization, Shafer Lab (AID 2284091);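 as to AC50: potency is for a decrease in mutual information relative to DMSO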
Protocol: CCTE_Shafer_MEA_dev assay is conducted using Axion Biosystems 48 well microelectrode array (MEA) plates and Maestro recording system. Each well of the MEA plate contains a grid of 16 microelectrodes embedded in the culture surface. Electrically active cells, such as neurons, can be cultured over the electrodes, and electrical activity in these cells can be recorded extracellularly. The spontaneous firing of neurons is captured from each electrode on a microsecond timescale providing both temporally and spatially precise data. […] The CCTE_Shafer_MEA_dev assay uses primary cultures of rat cortical neurons. Recordings are made on days post-plating 5, 7, 9 and 12. As these cultures mature over time, neural networks develop functional activity and form cohesive networks in which electrical activity can be highly coordinated. CCTE_Shafer_MEA_dev_mutual_information_norm is 1 of 19 assay components of the CCTE_Shafer_MEA_dev assay. It is a measure of shared information between electrodes during a recording in a microelectrode array (MEA) using Axion Biosystems Maestro 768 channel amplifier with the AxIS adaptive spike detector. To collapse across multiple recordings made on days post-plating 5, 7, 9 and 12, the trapezoidal area-under-the-curve of the component is calculated.Data from the assay component CCTE_Shafer_MEA_dev_mutual_information_norm was analyzed into 1 assay endpoint. This assay endpoint, CCTE_Shafer_MEA_dev_mutual_information_norm, was analyzed in the negative analysis fitting direction relative to DMSO as the negative control and baseline of activity. Using a type of functional reporter, gain or loss-of-signal activity can be used to understand electrical activity.
On the day prior to culture, each well was coated thoroughly with 150 uL of 0.05% polyethyleneimine (PEI, Sigma Cat P3143) in 50 mM HEPES (Sigma Cat H7523) at a pH of 8. The plate was incubated at 37C for one hour. PEI was rinsed out with 500 uL of sterile water three times. Plates were stored at 4C until the day of culture. This culture was plated at a seeding density of 1.5 x 10^5 cells/well on a 48-well MEA plate, prepared as described above. Cells were administered via a 25 uL media/laminin ([…]; Sigma Cat L2020-1MG) drop directly onto the microelectrode array, as adding the cells with the laminin results in better attachment than pre-coating with laminin. After 2 hours, an additional 475 uL of cortical media was added and the cells returned to the incubator. Exposure starts at day 0 of plating and is continued over twelve days of network development until the experiment is terminated. Cells are fed with fresh medium on DIV 5 and 9, following the recordings on those days. The entire volume of media in the well is exchanged and any vehicle or compound treatment is renewed. Complete details are found in OP-NHEERL/ISTD/SBB/TJS/2015-03-r0 (available on request, email shafer.tim@epa.gov). Measurement of the electrical activity is non-invasive, and recordings can be made from the same plate over multiple different days of the culture. In cortical neurons, this allows for the measurement of extracellular action potentials over the period during which networks form in the MEA plate.

Question: Which AC50 does the source give for CC1(C)[C@H](C(=O)O[C@H](C#N)c2cccc(Oc3ccccc3)c2)[C@@H]1/C=C(\Cl)C(F)(F)F here?
Answer: 1.4 µM (active)

Question: For CNC(=O)CSP(=O)(OC)OC, which outcome is on record?
Answer: inactive

Question: For CC(C)[C@@H](Nc1ccc(C(F)(F)F)cc1Cl)C(=O)OC(C#N)c1cccc(Oc2ccccc2)c1 (stereo not given in full), which AC50 is on record?
Answer: 9.36 µM (active)

Question: Which AC50 does the source give for CCOCn1c(-c2ccc(Cl)cc2)c(C#N)c(Br)c1C(F)(F)F here?
Answer: 1.72 µM (active)

Question: Which outcome does the source give for CC(F)(F)CC(F)(F)F here?
Answer: inactive

Question: For O=S(=O)(F)C(F)(F)C(F)(F)C(F)(F)C(F)(F)F, which outcome is on record?
Answer: inactive

Question: Which outcome does the source give for Cc1cc(C(F)(C(F)(F)F)C(F)(F)F)ccc1NC(=O)c1cccc(I)c1C(=O)NC(C)(C)CS(C)(=O)=O here?
Answer: inactive

Question: For CS(=O)(=O)c1ccc(C(=O)C2C(=O)CCCC2=O)c(Cl)c1COCC(F)(F)F, which outcome is on record?
Answer: inactive

Question: For OC(Cc1ccccc1Cl)(Cn1[nH]cnc1=S)C1(Cl)CC1 (stereo not given), which AC50 is on record?
Answer: 6.39 µM (active)

Question: For CC(=O)C(F)(F)C(F)(F)F, which outcome is on record?
Answer: inactive

Question: With C=CCOC(F)(C(F)(F)F)C(F)(F)F as the compound, how does the outcome read?
Answer: inactive

Question: With FC(F)OCC(F)(F)C(F)(F)F as the compound, how does the outcome read?
Answer: inactive

Question: For C=CC(F)(C(F)(F)F)C(F)(F)C(F)(F)F (stereo not given), which outcome is on record?
Answer: inactive

Question: Which AC50 does the source give for NC(=O)c1ccc(N)nc1 here?
Answer: 7.61 µM (active)

Question: For Cc1ccccc1OP(=O)(Oc1ccccc1C)Oc1ccccc1C, which AC50 is on record?
Answer: 11.5 µM (active)
